The nature of test [1]: qHTS assay to identify aromatase inhibitors - cell viability counter screen (AID 743084).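 Further: cells stimulated with testosterone during compound exposure; nearly all actives have a fitted effect of over 55% in size.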 For orientation: qHTS replaces the single test concentration by a dilution series.
Test [2] deals with Aryl hydrocarbon receptor (Homo sapiens) (UniProt P35869). Briefly: qHTS assay to identify small molecule that activate the aryl hydrocarbon receptor (AhR) signaling pathway (AID 743085). Further: nearly all actives have a fitted effect of over 15% in size. Further: potency means the concentration at half of the fitted maximal effect.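 On activation: HG2L7.5c1 human HepG2 liver cells with stably integrated DRE-driven firefly reporter; series mostly up to about 70 µM.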 An outline of the steps: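 HepG2 cells stably carrying a 20-DRE firefly luciferase reporter (HG2L7.5c1) treated with compound for 24 hr at 37C. Luciferase read by ONE-Glo luminescence, with CellTiter-Fluor viability read first.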
Aryl hydrocarbon receptor (Homo sapiens), sequence (P35869 whole entry, looked up): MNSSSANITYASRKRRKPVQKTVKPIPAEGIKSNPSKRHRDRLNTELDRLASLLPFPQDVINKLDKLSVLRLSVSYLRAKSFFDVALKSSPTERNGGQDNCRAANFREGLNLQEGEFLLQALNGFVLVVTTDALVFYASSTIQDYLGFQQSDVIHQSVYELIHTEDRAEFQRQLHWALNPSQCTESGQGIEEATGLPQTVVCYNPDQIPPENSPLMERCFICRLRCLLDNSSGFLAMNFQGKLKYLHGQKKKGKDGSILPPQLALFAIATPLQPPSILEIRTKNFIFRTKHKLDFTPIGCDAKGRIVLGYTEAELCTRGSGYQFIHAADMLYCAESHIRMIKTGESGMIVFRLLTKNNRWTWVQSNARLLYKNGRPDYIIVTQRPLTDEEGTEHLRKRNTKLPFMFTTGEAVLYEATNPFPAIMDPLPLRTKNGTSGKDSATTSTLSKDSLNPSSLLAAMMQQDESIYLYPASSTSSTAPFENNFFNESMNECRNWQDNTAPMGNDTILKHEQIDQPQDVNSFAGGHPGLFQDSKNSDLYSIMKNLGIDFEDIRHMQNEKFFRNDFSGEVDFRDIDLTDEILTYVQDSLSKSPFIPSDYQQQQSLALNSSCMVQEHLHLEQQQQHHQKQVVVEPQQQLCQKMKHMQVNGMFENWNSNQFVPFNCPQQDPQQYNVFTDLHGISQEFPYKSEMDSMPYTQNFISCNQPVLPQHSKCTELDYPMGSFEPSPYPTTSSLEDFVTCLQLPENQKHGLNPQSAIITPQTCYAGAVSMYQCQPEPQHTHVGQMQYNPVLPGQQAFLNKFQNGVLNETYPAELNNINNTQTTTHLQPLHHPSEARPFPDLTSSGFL

The nature of test [3]: qHTS assay to identify small molecule that activate the aryl hydrocarbon receptor (AhR) signaling pathway - cell viability counter screen (AID 743086). Further: series mostly up to about 70 µM; nearly all actives have a fitted effect of over 45% in size. An outline of the steps:
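HepG2-AhR-luc (HG2L7.5c1) cells, 4000/well, treated 24 h at 37 C with compound; viability measured as CellTiter-Fluor fluorescence after 30 min in the same wells as the luciferase read.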

Test [4] concerns the target Peroxisome proliferator-activated receptor gamma (Homo sapiens) (UniProt P37231). Briefly: qHTS assay to identify small molecule agonists of the peroxisome proliferator-activated receptor gamma (PPARg) signaling pathway (AID 743094; active means well fitted activation curve with a large enough effect in the signal ratio in the repeat runs, not every such curve was filed as active; the % refers to the signal ratio). An outline of the steps:
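Compounds dissolved in DMSO were added to PPARg UAS-bla HEK293H cells for 17 h at 37C, and reporter expression was quantified by fluorescence intensity after 1 h with LiveBLAzer B/G FRET substrate.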

Test [5] can be described thus: qHTS assay to identify small molecule antagonists of the peroxisome proliferator-activated receptor gamma (PPARg) signaling pathway - cell viability counter screen (AID 743194). Further: nearly all actives have a fitted effect of over 55% in size. An outline of the steps: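 Cytotoxicity counter screen in PPARg-bla HEK293H cells, same wells as reporter assay. Compounds plus 50 nM rosiglitazone (final) for 17 h at 37 C, then viability read by CellTiter-Glo luminescence.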

The nature of test [6]: qHTS assay for small molecule agonists of the antioxidant response element (ARE) signaling pathway (AID 743202; active means well fitted activation curve with a large enough effect in the signal ratio in the repeat runs, not every such curve was filed as active; the % refers to the signal ratio). The gist of the method: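 Agonist mode reporter screen: HepG2 cells with ARE-controlled beta-lactamase are incubated with test compounds for 16 h at 37 C, and beta-lactamase activity is measured as fluorescence of cleaved B/G FRET substrate.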
Test [7] is described as follows: qHTS assay for small molecule agonists of the antioxidant response element (ARE) signaling pathway - cell viability counter screen (AID 743203; calls by dose curve; further: nearly all actives have a fitted effect of over 55% in size). The gist of the method:
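Following 16 hrs of compound treatment at 37C, HepG2 cells with an ARE-controlled beta-lactamase gene were lysed with CellTiter-Glo. Luminescence was read after 30 min at room temperature.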

Test [8] is described as follows: qHTS assay for small molecule activators of the heat shock response signaling pathway - cell viability counter screen (AID 743209). Further: nearly all actives have a fitted effect of over 50% in size. An outline of the steps: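 Readout: CellTiter-Glo luminescence, 30 min at room temperature. System: HSE-bla HeLa cells, 1500/well, plated overnight. Treatment: compounds in DMSO, 5 h at 37 C.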
Test [9] can be described thus: qHTS assay for small molecule activators of the heat shock response signaling pathway (AID 743210; active means well fitted activation curve with a large enough effect in the signal ratio in the repeat runs, with a control signal flat, not every such curve was filed as active; the % refers to the signal ratio;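 further: HeLa cells with beta-lactamase reporter driven by heat shock elements; series mostly up to about 63 µM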). The gist of the method: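 Quantitative high-throughput format using an engineered HeLa line in which heat shock response elements drive beta-lactamase; after 5 h with compound, cells received a B/G FRET substrate and fluorescence was read.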
For test [10], the target named is Peroxisome proliferator-activated receptor gamma (Homo sapiens) (UniProt P37231). Briefly: qHTS assay to identify small molecule antagonists of the peroxisome proliferator-activated receptor gamma (PPARg) signaling pathway (AID 743191; calls by dose curve; further: series mostly up to about 63 µM; nearly all actives have a fitted effect of over 30% in size). The gist of the method:
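GeneBLAzer PPARg UAS-bla HEK293H cells, 5 h post-plating, exposed to compounds 17 h at 37C. LiveBLAzer B/G FRET substrate added for 1 h at room temperature; beta-lactamase reporter read by fluorescence intensity.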

Records with an inconclusive call do not appear. Active and inactive are the calls of the source. Unless noted, the call rests on the fitted dose curve; in most records, active means well fitted curve in the direction sought with a large enough effect in the repeat runs; inconclusive means weak or mixed curves; inactive means no such curve, though single readings can be large; an effect the other way counts as inactive or inconclusive.

Peroxisome proliferator-activated receptor gamma (Homo sapiens), sequence (P37231 whole entry, looked up): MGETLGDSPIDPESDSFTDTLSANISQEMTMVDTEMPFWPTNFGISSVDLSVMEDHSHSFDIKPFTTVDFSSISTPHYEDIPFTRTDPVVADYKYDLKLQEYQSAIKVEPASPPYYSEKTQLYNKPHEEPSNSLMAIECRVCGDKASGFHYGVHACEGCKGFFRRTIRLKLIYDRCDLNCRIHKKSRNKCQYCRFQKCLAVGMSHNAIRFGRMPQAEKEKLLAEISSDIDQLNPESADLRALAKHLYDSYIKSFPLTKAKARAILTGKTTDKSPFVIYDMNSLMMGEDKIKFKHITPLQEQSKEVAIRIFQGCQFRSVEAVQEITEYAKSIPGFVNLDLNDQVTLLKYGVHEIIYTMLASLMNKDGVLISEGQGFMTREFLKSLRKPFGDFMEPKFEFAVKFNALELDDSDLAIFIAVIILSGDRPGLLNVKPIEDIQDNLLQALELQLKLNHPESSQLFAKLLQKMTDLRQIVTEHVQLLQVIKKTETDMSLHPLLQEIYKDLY

For the compound `COC(=O)c1ccccc1C(=O)c1ccc(OCCN2CCCCC2)cc1`, the Potency result in test [1], in test [2], in [3] and in test [6] was “inactive” in each case. Moreover, the compound was classed as inactive in [4], in [5], in [7], in test [8] and in test [9].
Consider `COc1ccc(C2CNC(=O)C2)cc1OC1CCCC1` (stereo not drawn), for which the Potency entry in test [1], in test [2], in test [3] and in test [6] was “inactive” in each case. For the same compound, the outcome in test [4], in test [5], in test [7], in [8] and in test [9] was inactive.
Consider `O=C1c2ccccc2C(=O)c2cc(S(=O)(=O)O)ccc21`, for which the Potency entry in test [1], in test [2], in test [10] and in [6] was “inactive” in each case. In addition, the compound was classed as inactive in test [4], in test [5], in test [7], in test [8] and in test [9].
On to `Nc1ccc2cc(S(=O)(=O)O)cc(O)c2c1`, for which the Potency entry in test [1] and in test [10] was “inactive” throughout. Also, the Potency in test [2] is 27.1 µM (active). For the same compound, the compound was classed as inactive in test [4], in test [5], in test [7], in test [8] and in test [9].
For the compound `CC1=C(C(=O)O)N2C(=O)[C@@H](NC(=O)[C@H](N)c3ccc(O)cc3)[C@H]2SC1`, the Potency entry in test [1], in [2] and in [3] was “inactive” throughout. For the same compound, the compound was called inactive in [5], in test [7], in test [8] and in test [9].
Turning to `CCCCCCCCC1CCC(=O)O1` (stereo not drawn), the Potency result in test [1], in [2] and in test [3] was “inactive” in each case. For the same compound, the compound was classed as inactive in test [4], in test [5], in test [7], in [8] and in test [9].
`O=C(O)Cc1ccc(Cl)cc1Cl`: the Potency entry in [1], in test [2], in test [10] and in [6] was “inactive” throughout. Also, the call in [4], in test [5], in [7] and in test [8] was inactive.
For `CC(=O)NCCCCCC(=O)O`, the Potency result in test [1], in [2], in test [10] and in [6] was “inactive” each time. For the same compound, the result in [4], in test [5], in test [7], in test [8] and in test [9] was inactive.
Regarding `CCCCCCCCCCl`, the Potency result in test [1], in test [2], in test [10] and in [6] was “inactive” each time. Further, the outcome in [4], in [5], in test [7] and in [8] was inactive.
For `COc1ccc(OC)c(Cl)c1`, the Potency entry in test [1], in [2] and in [10] was “inactive” in each case. Besides, the call in [4], in test [5], in test [7], in [8] and in test [9] was inactive.

These data come from PubChem BioAssay (Tox21).
